Unmarked numbers belong to inactive results. No stated cut-off is given here; in the data, active means log2 fold change growth below about -1.8; inactive means the rest.
Assay: C. elegans growth inhibition, whole organism, log2 fold change (AID 1259336);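 further: growth scored by imaging after five days at 20 °C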
Settings: anthelmintic screen, active compounds read low

| Structure (SMILES) | log2 fold change growth |
| --- | --- |
| O=C(Nc1ccccc1)c1ccc(-c2cc3ccncc3cc2OC2CCNCC2)s1 | -0.0844 |
| CC1(O)CC(c2nc(-c3ccc4ccc(-c5ccccc5)nc4c3)c3c(N)nccn23)C1 (centres undefined) | -0.23 |
| FC(F)(F)c1nnc2ccc(Cl)nn12 | -0.128 |
| COc1ccccc1[C@H](C)NCC(=O)Nc1cc(C(F)(F)F)ccc1Cl | 0.142 |
| O=C(Nc1nnc(-c2ccc(Cl)s2)o1)c1ccc(Cl)s1 | 0.518 |
| N#CCN(CCCCN1CCN(c2ccc(F)cc2)CC1)C(=O)OCc1ccccc1 | 0.194 |
| O=C(NC1CC1)c1ccc(N2CCC(Cc3ccccc3)CC2)nc1 | 0.0189 |
| Cc1cc2nc(NC(=O)C(C)(C)C)nc(Cl)c2n1Cc1ccc(Cl)cc1 | 0.316 |
| CC(C)c1ncc(-c2ccncc2)c(C2CCC(CNC(=O)c3cccnc3)CC2)n1 (centres undefined) | -0.0296 |
| CN1CCN(CCCOc2ncc(Nc3ncc(-c4ccc(C(F)(F)F)c(F)c4)nc3C(N)=O)cn2)CC1 | -0.568 |
| CNC(=O)[C@@H]1Cc2c([nH]c3cc(Cl)ccc23)C2(CCN(CCc3ccccc3)CC2)N1 | 0.551 |
| C[C@@H](c1cc(Cl)cc(Cl)c1)N(C)c1ncc2c(N)nc(N)nc2n1 | -0.371 |
| COc1ccc([C@@H]2CC(c3cccs3)=NN2C(=O)c2ccco2)cc1OC | -0.296 |
| C[C@@H]1[C@H](O)[C@@H](C)C=CC=CC=CC=CC=CC=CC=C[C@H](O[C@@H]2O[C@H](C)[C@@H](O)[C@H](N)[C@@H]2O)C[C@@H]2O[C@](O)(C[C@@H](O)C[C@@H](O)[C@H](O)CC[C@H](O)C[C@@H](O)CC(=O)O[C@H]1C)C[C@H](O)[C@H]2C(=O)O | 0.0153 |
| COc1ccc(-c2cnc3ccc(NCc4ccc(S(N)(=O)=O)cc4)nn23)cn1 | 0.21 |
| Cc1cc(Nc2ccc(C(F)(F)F)cc2)n2ccnc2n1 | 0.0805 |
| O=C(Nc1cnc2ccccc2c1)c1cccc(-n2cnnn2)c1 | 0.489 |

| Structure (SMILES) | log2 fold change growth |
| --- | --- |
| O=C(NCCc1ccccc1)c1cc(-c2cccnc2)cnc1NCC1CC1 | -0.19 |
| Cc1[nH]c2ccccc2c1[C@H](c1cccs1)N1CCN(C)CC1 | -0.0891 |
| C[C@]1(COc2ccc(N3CCC(Oc4ccc(OC(F)(F)F)cc4)CC3)cc2)Cn2cc([N+](=O)[O-])nc2O1 | 0.162 |
| COc1cccc(OCC(=O)c2ccc(Br)cc2)c1 | -0.945 |
| Nc1ncnc2c1c(-c1cnc3ccccc3c1)nn2CC1CCNCC1 | 0.195 |
| c1ccc(C[C@@H]2CN(c3nccc(Oc4ccc(-n5ccnc5)cc4)n3)CCN2)cc1 | 0.11 |
| Nc1ncnc2n[nH]c(Cc3cccc4ccccc34)c12 | 0.242 |
| O=C(Nc1n[nH]c(=S)s1)c1cc(Br)ccc1Cl | 0.172 |
| CNc1nnc(Sc2cnn(-c3ccccc3)c(=O)c2Cl)s1 | -0.948 |
| CCOc1ccc2cc(-c3nn(CC4CCN(C)CC4)c4ncnc(N)c34)ccc2c1 | 0.151 |
| CCS(=O)(=O)N(Cc1ccco1)Cc1cc2ccc(C)cc2[nH]c1=O | 0.443 |
| COc1ccc(-c2onc(C(F)(F)F)c2-c2ccc(Cl)cc2)c(O)c1 | 0.102 |
| CCn1cnc2c(Nc3cc(F)cc(F)c3)nc(C#N)nc21 | -0.053 |
| CCCCc1ccc(C(=O)Nc2nccc3ccccc23)nc1 | 0.243 |
| Cc1cnc(N2CCN[C@@H](Cc3ccccc3)C2)nc1Oc1ccc(-n2ccnc2)cc1 | 0.245 |
| CC(C)=CCC/C(C)=C\CNCCNC1C2CC3CC(C2)CC1C3 (centres undefined) | 0.423 |
| COc1cncc(-c2cncc(N3CCN(c4ccncc4)CC3)n2)c1 | -0.191 |
